Only some compounds are listed: those with a hit (about 2.3% of all), similar ones and a draw of the others.
Mcl-1 Bim block: inhibitors of Bim-Mcl-1 interaction, human; Q07820; Bead-based flow cytometry, Bim peptide-Mcl-1 binding; inhibition, % at 10 µM; actives 0.1% (n = 190,000); AID 1009; in the data active = inhibition above about 40%;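 note: 0% = no compound tracer wells and 100% = peptide blocker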
Target sequence (Q07820 whole entry, looked up): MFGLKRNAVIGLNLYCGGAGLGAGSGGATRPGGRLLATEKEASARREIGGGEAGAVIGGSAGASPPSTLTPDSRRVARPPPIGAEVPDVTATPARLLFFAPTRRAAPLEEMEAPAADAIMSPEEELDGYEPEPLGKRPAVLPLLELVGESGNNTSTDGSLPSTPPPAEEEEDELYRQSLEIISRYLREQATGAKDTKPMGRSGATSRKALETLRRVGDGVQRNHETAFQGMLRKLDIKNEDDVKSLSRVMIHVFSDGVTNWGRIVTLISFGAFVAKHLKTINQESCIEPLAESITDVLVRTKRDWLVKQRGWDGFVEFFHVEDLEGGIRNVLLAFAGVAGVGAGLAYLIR
GLD-1 TGE inh: GLD-1-TGE RNA interaction inhibition (C. elegans). Q17339. purified GLD-1 + fluorescein TGE RNA, fluorescence polarization. inhibition, % at 5.96 µM. actives 0.44% (n = 320,000). AID 2280;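 active = percent inhibition above a per-plate cutoff, the plate mean of test compounds plus 3 SD, cut at about 30% in these data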;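 note: 0% = DMSO wells with GLD-1 and probe and 100% = wells lacking GLD-1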
BCLXL inh: inhibitors of human Bcl-xL | Q07817 | GST-Bcl-xL / FITC-Bim BH3 peptide fluorescence polarization | inhibition, % at 10.9 µM | actives 0.7% (n = 320,000);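 active = inhibition above the mean of all tested compounds plus 3 SD, cutoff set per campaign, cut at about 30% in these data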;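 note: 0% = DMSO wells and 100% = unlabeled Bim-BH3 peptide competitor; inhibitors lower millipolarization by displacing the labeled peptide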
Target sequence (Q07817 whole entry, looked up): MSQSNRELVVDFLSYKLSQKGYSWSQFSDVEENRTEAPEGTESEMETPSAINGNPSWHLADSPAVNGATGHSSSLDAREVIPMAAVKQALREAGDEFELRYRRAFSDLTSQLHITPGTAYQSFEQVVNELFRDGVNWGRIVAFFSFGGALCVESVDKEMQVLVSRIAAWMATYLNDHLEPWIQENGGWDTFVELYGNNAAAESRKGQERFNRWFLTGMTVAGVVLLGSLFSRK
Mcl1-Bid inh: disrupts binding of human Mcl-1 to Bid peptide; Q07820; TR-FRET Mcl-1/Bid-Dy647 peptide binding, 1536-well; inhibition, % at 21.7 µM; actives 0.97% (n = 220,000); AID 1021;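 active = compounds that cut the binding signal by more than half at the single screening dose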;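 note: His-tagged Mcl-1 with europium anti-His antibody binding Bid BH3 peptide; 0% = Mcl-1 plus peptide wells and 100% = peptide-only wells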
Mcl1 Noxa PPI: disrupts binding of human Mcl-1 to Noxa peptide | Q07820 | TR-FRET Mcl-1/Noxa peptide binding, 2 h | actives 1.5% (n = 220,000) | AID 1022 | inhibition, % at 21.7 µM;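 active = compounds that cut the protein-peptide binding signal by more than 50% relative to plate controls in a single-dose test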;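 note: His-tagged Mcl-1 with rhodamine Noxa BH3 peptide and terbium anti-His antibody; 0% = Mcl-1 plus Noxa peptide wells and 100% = peptide-only wells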
MCL1-BIM inh: disrupts human MCL1 binding to BIM-BH3 peptide; Q07820; GST-MCL1 / FITC-Bim-BH3 fluorescence polarization; inhibition, % at 10.9 µM; actives 0.68% (n = 320,000);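 active = inhibition above the mean inhibition of all tested compounds plus 3 SD, set per campaign, cut at about 40% in these data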;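 note: 0% = DMSO wells and 100% = unlabeled Bim-BH3 peptide control; higher means more loss of mP so more displacement of Bim peptide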
* = called active by the depositor; · = no result given.

SMILES	Mcl-1 Bim block	GLD-1 TGE inh	BCLXL inh	Mcl1-Bid inh	Mcl1 Noxa PPI	MCL1-BIM inh
C=C(C)C(=O)Nc1cccc(C2=NOC3(C2)C[C@@H](C(N)=O)N(C(=O)CCCCC)C3)c1 (some centres undefined)	·	-5.3	8.2	-99.5	68.6*	4.9
CCn1c(CSc2nc3ccccc3s2)nnc1SCC(=O)c1ccc(O)c(O)c1	-1.0	2.3	9.0	-99.0	61.6*	20.9
CC(C)CCC(CCN1CCOCC1)c1ccc2c(c1)OCO2 (centres undefined)	-6.0	-2.1	4.9	6.7	26.6	5.7
CCCCOc1ccc(C(=O)N/C(=C\c2cccc([N+](=O)[O-])c2)C(=O)OCCC)cc1	0.0	13.0	5.7	-26.7	1.8	10.1
O=S(=O)(c1ccccc1)N1CCN(CCO)CC1	·	-8.2	3.5	·	·	3.4
Cc1ccc(S(=O)(=O)NNc2ccccc2)cc1	-2.0	5.0	9.1	64.1*	19.3	14.1
CCOC(=O)C1CCCN(C(=O)c2ccc(C(=O)c3ccccc3)cc2)C1 (centres undefined)	·	6.9	1.4	·	·	3.5
CC(Cl)C(=O)Nc1c2c(nn1-c1ccccc1)CSC2 (centres undefined)	·	0.6	2.1	·	·	7.9
Cc1ccc(-c2cc(C(=O)Nc3nccs3)c3ccccc3n2)o1	-1.0	1.5	17.6	-5.2	67.3*	14.5
CCc1cc(C(c2ccc(F)cc2)N2CCOCC2)c(NC(=O)c2ccccc2)s1 (centres undefined)	0.0	4.5	6.3	67.5*	21.2	3.8
O=C(Oc1ccc2c(c1)OCO2)c1cc2c(s1)CCC2	-1.0	2.5	1.5	-42.4	56.9*	6.9
CCN1CCN(CCC(=O)Nc2cccc(C)c2)CC1	·	1.4	31.9*	·	·	0.5
COc1ccc(NC(=O)Cn2nnc(-c3ccccc3NC(=O)c3ccco3)n2)cc1	0.0	6.2	2.8	66.3*	-39.9	4.0
O=C1CSC(c2ccncc2)N1Cc1ccccc1 (centres undefined)	0.0	5.2	10.4	92.8*	22.2	4.2
C=CCn1cccc(C(=O)Nc2ccc(OC)c(Cl)c2)c1=O	·	-2.9	-0.4	·	·	-0.4
CCCCCCCCOc1ccc(C(=O)O)cc1	·	3.6	6.0	·	·	7.2
NC(=O)c1ccccc1Nc1nc2nc3ccccc3c(=O)n2cc1Br	·	27.6	31.1*	-3.9	9.1	27.7
COC(=O)c1ccc(N/C=C/C(=O)c2ccccc2)cc1	·	-7.9	3.8	·	·	6.4
N#Cc1ccc(C(=O)NC(=S)N2CCN(C=O)CC2)cc1	·	9.1	·	·	·	·
CSc1nc(C)cc(OCC(=O)n2nc(C)cc2C)n1	1.0	-2.9	0.5	99.2*	8.9	-0.7
CSc1nc(C)cc(OCCO)n1	-4.0	1.9	5.2	-11.2	28.0	3.6
Cc1ccccc1NC(=O)Cn1c(O)c(N=NC(=O)c2ccccc2O)c2ccccc21	0.0	5.9	6.6	66.0*	-10.9	30.8
COc1ccccc1CNC(=O)CS(=O)(=O)c1ccc(C)cc1	·	-0.2	-1.3	·	·	-3.5
O=c1c2cc(Br)cc(Br)c2oc2nc3n(c(=O)c12)CCCS3	1.0	8.8	12.6	8.4	16.4	12.6
Cc1ccccc1C(=O)N=c1c(C#N)cc2c(=O)n3cccc(C)c3nc2n1Cc1ccco1	-3.0	9.8	18.8	-16.2	3.3	15.1
SMILES	Mcl-1 Bim block	GLD-1 TGE inh	BCLXL inh	Mcl1-Bid inh	Mcl1 Noxa PPI	MCL1-BIM inh
Oc1ccc(C=Nc2ccc3ncccc3c2)c(O)c1	5.0	2.2	7.3	-52.8	-2.3	11.3
Cc1ccc(NC(=O)CCC(=O)N2CCN(S(=O)(=O)c3ccc(C)cc3)CC2)cc1	·	-1.9	4.3	·	·	-0.9
COc1cccc(N(CC(=O)N2CCN(C)CC2)S(=O)(=O)c2ccccc2)c1	1.0	1.6	-2.5	59.8*	3.7	2.4
CC1(C)CC(=O)C(C=Nc2cccnc2)=C(O)C1	-3.0	7.5	7.5	-14.7	-2.8	3.8
CC1(C)N([O-])c2cc([N+](=O)[O-])ccc2[N+]1=O	·	7.7	34.9*	-64.8	84.6*	45.4*
O=C(Cn1c(=O)n(Cc2ccco2)c(=O)c2c3c(sc21)CCCC3)Nc1ccccc1	-3.0	-2.7	-1.0	0.5	-22.8	-3.6
COC(=O)CNC(=O)C1Nc2ccccc2C2C=CCC12 (centres undefined)	·	5.9	23.1	·	·	22.4
COc1cc(/C=C2\CC/C(=C\c3cc(OC)c(O)c(OC)c3)C2=O)cc(OC)c1O	17.0	-40.5	-30.7	-1.7	100.6*	-56.0
CSc1cccc(NC(=O)CN(C)S(=O)(=O)c2ccccc2)c1	0.0	0.9	7.8	72.1*	-17.9	10.9
CC(=O)c1cccc(NC(=O)c2cc(=O)[nH]c3ccc(S(=O)(=O)N4CCOCC4)cc23)c1	·	6.2	·	·	·	·
O=c1ccc2ccc(OCc3ccccc3)cc2o1	·	-0.5	2.6	·	·	4.4
COC(=O)CNc1c(-c2ccccn2)nc2ccc(Br)cn12	0.0	50.3*	46.7*	-59.1	-4.7	55.1*
O=S(=O)(c1ccc(-c2ccon2)s1)N1CCN(c2ccncc2)CC1	·	-4.5	-4.1	-13.5	71.6*	0.4
COc1cc2cccc(OC)c(=O)c2c(O)c1OC	-2.0	-7.8	3.1	-10.0	-1.6	6.9
CC(=O)c1cccc(NC(=O)c2cc(S(=O)(=O)N3CCOCC3)cs2)c1	·	-1.6	1.9	·	·	2.4
Cc1c(NS(=O)(=O)c2cc(NC(=O)CCN3CCCC(C)C3)ccc2Cl)c(=O)n(-c2ccccc2)n1C (centres undefined)	0.0	2.7	5.2	-22.2	78.3*	13.6
CCOc1ccc(C2C(C(=O)/C=C/c3ccco3)=C(O)C(=O)N2CCN2CCOCC2)cc1OC (centres undefined)	2.0	11.6	33.8*	-30.3	11.1	23.4
Oc1ccc(N=Nc2nc(-c3ccccc3)c(-c3ccccc3)[nH]2)cc1	-4.0	84.0*	-7.7	-51.8	-14.4	-19.9
Cc1ccc(S(=O)(=O)c2c(N)n(CCN3CCOCC3)c3nc4ccccc4nc23)cc1C	2.0	-0.2	5.8	5.3	-60.1	8.3
CCOC(=O)C1CCN(Cc2cccc(OCc3ccccc3)c2)CC1	·	5.8	5.4	·	·	8.1
CCOC(=O)C1CCN(C(=O)c2cccc(S(=O)(=O)N3c4ccccc4CC3C)c2)CC1 (centres undefined)	·	6.7	3.1	·	·	1.2
Oc1ccc(/C=N/NC(=S)Nc2cccnc2)c(O)c1O	·	·	·	-2.7	102.3*	·
COc1ccc(NC(=O)NCCCN2CCC(Cc3ccccc3)CC2)cc1	·	-0.3	-1.3	-9.3	51.7*	4.8
CC(=O)Nc1ccc(NC2=CC(=O)c3ccccc3C2=O)cc1	·	1.2	10.8	·	·	2.0
COc1cccc(C2=CC(c3ccc(N(C)C)cc3)n3ncnc3N2)c1 (centres undefined)	-3.0	-99.5	4.0	-7.6	1.9	-11.0
